Experiment [1] can be described thus: resazurin metabolic signal in HepG2 cells – cell-based, resazurin fluorescence, 24 h, PK04 Diversity Set, profiling panel (AID 1172). Further: test concentration not given here. To be noted: HepG2 viability, higher = more signal.
Experiment [2] can be described thus: budding yeast growth changes without added modifier – OD600, strain BY4716, 24 h, basal condition, primary screen (AID 1173). The note with it: S. cerevisiae BY4716 growth, OD600, 24 h; higher = more signal, called active from +8 up or from −8 down.
Experiment [3] can be described thus: viability profiling in MM1S myeloma cells – cell-based, resazurin fluorescence, basal, 24 h, PK04 Diversity Set, profiling panel (AID 1174).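 Further: MM1S multiple myeloma cell line; test concentration not given here.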 To be noted: higher = more signal, called active from +8 up or from −8 down.
In experiment [4] the target is Dihydroorotate dehydrogenase (quinone), mitochondrial (Plasmodium falciparum (isolate 3D7)) (UniProt Q08210). In words: inhibition of P. falciparum DHODH – biochemical, C-terminal His tag, absorbance 600 nm, primary screen (AID 1175).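 Further: recombinant parasite enzyme with a five histidine tag at its C terminus; test concentration not given here.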 To be noted: PfDHODH enzyme, DCIP absorbance 600 nm; higher = more signal, called active from +8 up or from −8 down.
Experiment [5] is described as follows: inhibition of PAO1 biofilm formation – strain PAO1, LB-PBS medium, absorbance 600 nm, primary screen (AID 1176). Further: test concentration not given here. To be noted: P. aeruginosa PAO1 growth/biofilm, A600, 12 h; higher = more signal.
Experiment [6] can be described thus: growth modulation of vineyard yeast isolate – strain RM11-1a, OD600, basal, 24 h, primary screen (AID 1177).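 Further: cultures grown under basal conditions with no added stressor; test concentration not given here.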 The note with it: S. cerevisiae RM11-1a growth, OD600, 24 h; higher = more signal, called active from +8 up or from −8 down.
Experiment [7] can be described thus: growth of efflux-deficient E. coli DRC39 – strain DRC39, OD650, 24 h, E. coli filamentation inducers, primary screen (AID 1178).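 Further: growth measured as culture turbidity by optical density at 650 nm; test concentration not given here.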 The note with it: E. coli DRC39 acrAB, higher = more signal, called active from +8 up or from −8 down.
Experiment [8] in a line: growth of efflux-deficient E. coli DRC39 – strain DRC39, OD650, 48 h, E. coli filamentation inducers, primary screen (AID 1179).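 Further: screen aims at cell division blockers that make cells filament.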 The note with it: E. coli DRC39 delta-acrAB growth, higher = more signal, called active from +8 up or from −8 down.
Experiment [9] in a line: viability profiling in RPMI8226 myeloma cells – cell-based, resazurin fluorescence, basal, 24 h, PK04 Diversity Set, profiling panel (AID 1180).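 Further: RPMI8826 multiple myeloma cell line at 5000 cells per well; test concentration not given here.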 To be noted: higher = more signal. Background: Resazurin is reduced to fluorescent resorufin, in cell work by metabolically active cells.
Experiment [10] deals with E3 ubiquitin-protein ligase XIAP (Homo sapiens) (UniProt P98170). Briefly: small molecules binding XIAP protein – biophysical, small-molecule microarray, fluorescence 635 nm, primary screen (AID 1181).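 Further: score merges 667 nm emission and signal to noise over triplicate slides.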 To be noted: higher = more signal.

Consider twelve compounds from PubChem BioAssay.

The source made the active and inactive calls. Unless noted, how the calls were made is not given here.

Dihydroorotate dehydrogenase (quinone), mitochondrial (Plasmodium falciparum (isolate 3D7)), sequence (Q08210 whole entry, looked up): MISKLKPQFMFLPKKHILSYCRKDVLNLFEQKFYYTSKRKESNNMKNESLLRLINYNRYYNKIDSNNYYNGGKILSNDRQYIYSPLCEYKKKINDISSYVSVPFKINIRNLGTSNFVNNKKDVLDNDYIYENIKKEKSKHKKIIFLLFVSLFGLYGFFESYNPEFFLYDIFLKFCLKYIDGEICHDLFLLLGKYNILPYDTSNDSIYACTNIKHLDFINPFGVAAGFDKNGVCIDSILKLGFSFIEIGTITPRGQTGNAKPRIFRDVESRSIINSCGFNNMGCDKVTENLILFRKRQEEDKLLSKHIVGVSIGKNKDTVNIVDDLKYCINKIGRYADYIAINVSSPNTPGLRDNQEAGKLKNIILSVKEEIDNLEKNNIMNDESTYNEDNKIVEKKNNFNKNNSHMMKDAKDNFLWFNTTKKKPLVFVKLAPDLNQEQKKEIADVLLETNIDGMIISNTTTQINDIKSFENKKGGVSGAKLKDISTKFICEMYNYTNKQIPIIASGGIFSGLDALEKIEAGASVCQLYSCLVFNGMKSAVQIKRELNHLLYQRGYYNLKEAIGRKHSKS
E3 ubiquitin-protein ligase XIAP (Homo sapiens), sequence (P98170 whole entry, looked up): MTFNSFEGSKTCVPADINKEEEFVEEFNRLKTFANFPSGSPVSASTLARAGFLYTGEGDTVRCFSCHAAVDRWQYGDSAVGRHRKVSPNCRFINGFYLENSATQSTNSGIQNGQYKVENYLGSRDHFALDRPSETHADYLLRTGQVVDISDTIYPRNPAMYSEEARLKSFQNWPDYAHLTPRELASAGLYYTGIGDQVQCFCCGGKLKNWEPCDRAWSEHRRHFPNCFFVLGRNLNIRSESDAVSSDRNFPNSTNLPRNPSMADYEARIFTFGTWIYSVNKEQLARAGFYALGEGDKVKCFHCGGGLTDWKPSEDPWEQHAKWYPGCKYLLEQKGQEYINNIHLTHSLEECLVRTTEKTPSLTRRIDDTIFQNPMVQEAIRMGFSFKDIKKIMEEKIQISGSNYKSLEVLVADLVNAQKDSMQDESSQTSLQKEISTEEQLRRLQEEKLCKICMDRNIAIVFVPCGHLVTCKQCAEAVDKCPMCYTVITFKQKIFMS

Consider `[N-]=[N+]=NCc1ccccc1[C@H]1OC(c2ccc(OCCCO)cc2)=N[C@@]1(CCS(=O)(=O)c1ccccc1)C(=O)NCC(O)CO` (stereo not given in full), for which the z-score was 0.044 in [1]; 0.323 (inactive) in [2]; -0.315 (inactive) in experiment [3]; 1.76 (inactive) in experiment [5]; 1.64 (inactive) in experiment [6]; 0.852 (inactive) in experiment [7]. Further, the z-score in experiment [8] was -0.679 (inactive); in experiment [9], 0.0345. The composite z-score is 1.09 (inactive) in experiment [4] and -0.0553 in [10].

In the case of `CC(C)[Si](C#CCCCC#N)(O[C@H](c1ccccc1)c1cn([C@H](CO)Cc2ccccc2)nn1)C(C)C`, the z-score in experiment [1] is 0.374; in [2], -9.13 (active); in experiment [3], 0.288 (inactive); in experiment [5], 1.44 (inactive); in experiment [6], -1.8 (inactive); in experiment [7], 0.178 (inactive). The values for the z-score in experiment [8] and in experiment [9] were 0.362 (inactive) and 0.289, respectively. Moreover, the composite z-score in experiment [4] is -0.804 (inactive); in [10], -0.111.

For the compound `COc1cc(CO)cc(I)c1O[C@H]1C=C(C(=O)NCCO)C[C@@H](NCc2ccc(F)cc2)[C@@H]1O`, the z-score in experiment [1] was -0.205; in experiment [2], -3.76 (inactive); in [3], -1.29 (inactive); in experiment [5], 0.507 (inactive); in experiment [6] it was 0.0419 (inactive); in experiment [7], 0.988 (inactive). Further, the z-score in experiment [8] was 0.878 (inactive); in experiment [9], -0.512. Further, the composite z-score was 0.969 (inactive) in [4] and -0.101 in [10].

Consider `C=CCOC(=O)[C@H]1[C@@H]2C(=O)O[C@@H](c3ccccc3)[C@@H](c3ccccc3)N2[C@@H](c2ccc(OCCOC(=O)[C@@H]3C[C@@H]4C(=O)N[C@@H](CCCCNC(C)=O)C(=O)N4[C@@H]3c3ccc(O)cc3)cc2)[C@]12C(=O)Nc1ccc(I)cc12`, for which the z-score in experiment [1] was -0.634; in experiment [2], 1.46 (inactive); in [3], -1.77 (inactive); in [5], 1.55 (inactive); in [6], 0.925 (inactive); in experiment [7], -0.508 (inactive). Further, the results for the z-score in experiment [8] and in experiment [9] were -1.25 (inactive) and -0.533, respectively. For the same compound, the composite z-score is 0.158 (inactive) in experiment [4] and 0.026 in experiment [10].

As to `O=C(NCC(F)(F)F)[C@@H]1c2ccccc2C(=O)N(Cc2ccc(OC(F)(F)F)cc2)[C@H]1c1ccc(CO)cc1`, the z-score was 1.09 in experiment [1]; -1.13 (inactive) in experiment [2]; 0.482 (inactive) in experiment [3]; -0.177 (inactive) in experiment [5]; 0.0971 (inactive) in [6]; 0.504 (inactive) in experiment [7]. For the same compound, the z-score was 0.632 (inactive) in experiment [8] and 1.04 in experiment [9]. Moreover, the composite z-score was -0.504 (inactive) in experiment [4] and 0.104 in experiment [10].

With `C=C(/C(=C/C[C@H](OC(=O)c1ccncc1)c1ccc(CO)o1)c1cc(C(=O)OC)ccc1OC)C(C)C`, the z-score in [1] was -0.154; in experiment [2] it was -0.368 (inactive); in [3] it was -0.797 (inactive); in experiment [5], 1.38 (inactive); in experiment [6], 0.112 (inactive); in experiment [7], -0.825 (inactive). The z-score in [8] is -0.655 (inactive); in [9] it was -0.9. Moreover, the composite z-score is -0.913 (inactive) in experiment [4] and -0.124 in [10].

For `CCCC[C@@H]1C[C@H]1[C@@H](NC(=O)c1ccccc1)c1ccc(C(F)(F)F)cc1`, the z-score in experiment [1] is 1.09; in [2], 0.628 (inactive); in [3] it was 0.142 (inactive); in experiment [5], 0.479 (inactive); in experiment [6], 0.176 (inactive); in experiment [7] it was 0.1 (inactive). For the same compound, the z-score was 0.155 (inactive) in [8] and 0.329 in [9]. In addition, the composite z-score in experiment [4] was 0.573 (inactive); in experiment [10], -0.369.

On to `CCOC(=O)c1ccc(NC(=O)O[C@H]2[C@H](OC(=O)Nc3ccc4c(c3)OCO4)[C@H](OC(=O)Nc3ccc4c(c3)OCO4)[C@@H](OC)O[C@@H]2CO)cc1`, for which the z-score is -1.09 in [1]; 1.12 (inactive) in experiment [2]; -1.55 (inactive) in experiment [3]; 0.95 (inactive) in experiment [5]; 1.57 (inactive) in experiment [6]; 1.11 (inactive) in experiment [7]. Moreover, the values for the z-score in [8] and in experiment [9] were 0.311 (inactive) and -1.36, respectively. In addition, the composite z-score in experiment [4] is -0.57 (inactive); in experiment [10] it was 0.32.

On to `O=C1OCC=C[C@H]2OC34C=CCN(c5ccc(Cl)cc5)C(=O)[C@H]3N(CCO)C(=O)[C@@H]4[C@@H]12` (stereo not given in full), for which the z-score in experiment [1] was -0.222; in experiment [2] it was 0.52 (inactive); in experiment [3], 0.296 (inactive); in experiment [5], -0.401 (inactive); in experiment [6] it was 0.568 (inactive); in [7], 0.973 (inactive). The z-score in experiment [8] is 1 (inactive); in experiment [9], 0.825. The composite z-score in experiment [4] is 0.198 (inactive); in experiment [10], -0.22.

Turning to `CC=CC(O)C1C=CC2C(=O)N(c3ccccc3)C(=O)C2N1Nc1ccccc1F` (stereo not given), the z-score in experiment [1] is -0.471; in experiment [2] it was -0.383 (inactive); in experiment [3], -0.424 (inactive); in experiment [5], 1.21 (inactive); in experiment [6], 0.503 (inactive); in experiment [7], -0.382 (inactive). Besides, the z-score in experiment [8] was -0.279 (inactive); in experiment [9], -0.788. The values for the composite z-score in experiment [4] and in experiment [10] were -0.813 (inactive) and 0.181, respectively.

Take `Cc1ccc(S[C@]2(C(=O)NCC(F)(F)F)CC(=O)N(C3CCCCC3)[C@@H]2c2ccc(CO)cc2I)cc1`: the z-score in experiment [1] was 0.04; in [2] it was 0.108 (inactive); in experiment [3] it was 0.384 (inactive); in [5], 0.201 (inactive); in [6], -0.531 (inactive); in experiment [7], -0.0243 (inactive). Besides, the z-score in [8] is -0.223 (inactive); in [9], -0.128. Also, the figures for the composite z-score in experiment [4] and in [10] were 0.0443 (inactive) and -0.12, respectively.

In the case of `COc1cc(OC)c(C(O)C2C=CC3C(=O)N(c4ccccc4)C(=O)C3N2Nc2ccccc2)cc1Br` (stereo not given), the z-score is 0.222 in experiment [1]; -11 (active) in experiment [2]; -1.14 (inactive) in experiment [3]; 0.475 (inactive) in [5]; 0.378 (inactive) in experiment [6]; -1.05 (inactive) in experiment [7]. Further, the figures for the z-score in [8] and in experiment [9] were -0.163 (inactive) and -1.52, respectively. Also, the results for the composite z-score in experiment [4] and in experiment [10] were 0.593 (inactive) and 0.0967, respectively.
